Results taken from PubChem BioAssay.
Records with an inconclusive call do not appear. Activity calls are given as the source filed them.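 How the source made its calls, unless noted: active means viability loss from added drug above about 55%, and viability with drug at most 40%, in both replicates (limit read from the data, passing the limit was not always enough); inconclusive means both conditions met in only one replicate; inactive means neither replicate meets both conditions.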

Legend:
[1] = Her2 expression decrease, cell viability multiplex – SKBR3 breast tumor cells, AlphaScreen, ATP viability, primary screen (AID 461;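 active means Her2 level under about 52% in both replicate screens, with viability over 70% of control, limit read from the data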;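 on Her2 level: lower value means less Her2 protein in the cells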;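 on viability: percent of carrier control wells set as 100% viability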); settings: SKBR3 Her2 protein level, 18-24 h, measured here: SKBR3 viability, ATP luminescence, at 10 µM
[2] = target: Receptor tyrosine-protein kinase erbB-2 (Homo sapiens) (UniProt P04626); assay: as above; settings: 18-24 h, at 10 µM, stronger effect = lower value
Sequence of Receptor tyrosine-protein kinase erbB-2 (Homo sapiens) (P04626 whole entry, looked up): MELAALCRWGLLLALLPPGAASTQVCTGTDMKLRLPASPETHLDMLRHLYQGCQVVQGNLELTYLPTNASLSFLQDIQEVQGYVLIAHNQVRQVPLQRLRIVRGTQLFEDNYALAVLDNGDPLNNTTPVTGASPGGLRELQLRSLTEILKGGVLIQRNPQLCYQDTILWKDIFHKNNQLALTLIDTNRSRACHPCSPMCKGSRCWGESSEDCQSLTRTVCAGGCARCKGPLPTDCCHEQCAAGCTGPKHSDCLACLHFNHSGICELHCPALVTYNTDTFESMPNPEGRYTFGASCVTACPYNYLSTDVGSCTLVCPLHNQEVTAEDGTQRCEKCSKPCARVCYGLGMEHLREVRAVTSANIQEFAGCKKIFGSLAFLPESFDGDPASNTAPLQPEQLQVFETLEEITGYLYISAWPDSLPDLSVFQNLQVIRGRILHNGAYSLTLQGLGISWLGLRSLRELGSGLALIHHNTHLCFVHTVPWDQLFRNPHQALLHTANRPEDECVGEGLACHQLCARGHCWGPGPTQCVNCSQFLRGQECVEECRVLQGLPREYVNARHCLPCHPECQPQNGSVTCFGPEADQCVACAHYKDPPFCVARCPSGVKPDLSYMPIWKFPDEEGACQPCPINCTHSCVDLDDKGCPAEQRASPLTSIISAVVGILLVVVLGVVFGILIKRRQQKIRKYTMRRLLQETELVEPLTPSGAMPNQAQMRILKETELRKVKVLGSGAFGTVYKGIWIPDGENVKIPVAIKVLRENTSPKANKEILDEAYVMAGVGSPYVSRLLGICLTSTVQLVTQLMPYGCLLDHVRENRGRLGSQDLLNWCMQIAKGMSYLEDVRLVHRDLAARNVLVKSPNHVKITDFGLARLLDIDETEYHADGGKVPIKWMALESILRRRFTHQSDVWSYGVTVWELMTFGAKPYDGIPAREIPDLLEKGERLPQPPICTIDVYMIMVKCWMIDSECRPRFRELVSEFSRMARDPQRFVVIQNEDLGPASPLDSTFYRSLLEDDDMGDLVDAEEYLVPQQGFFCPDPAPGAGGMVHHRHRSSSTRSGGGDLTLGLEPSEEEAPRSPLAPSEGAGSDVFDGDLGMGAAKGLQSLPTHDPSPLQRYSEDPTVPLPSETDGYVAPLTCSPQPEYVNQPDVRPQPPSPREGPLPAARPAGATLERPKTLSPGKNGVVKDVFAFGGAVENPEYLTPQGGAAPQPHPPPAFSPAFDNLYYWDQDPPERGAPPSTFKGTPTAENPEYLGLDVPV

[3] = reduced viability of SK-BR-3 breast cancer cells – cell-based, 24 h, human, pilot screen (AID 572;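 active means viability at or below 10% of carrier control in both of two separate runs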;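 further: compound exposure lasted between 18 and 24 h rather than exactly 24 h; 100% = carrier-treated control wells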); settings: SK-BR-3 viability, CellTiter-Glo luminescence, at 10 µM, stronger effect = lower value
[4] = HUVEC growth inhibition – cell-based, human, primary screen (AID 575;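 active means viability at or below 30% in both replicate assays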;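 further: 100% = median of untreated cell wells with 0.1% DMSO on each plate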); settings: HUVEC proliferation, CellTiter-Glo luminescence, 72 h; at 10 µM; stronger effect = lower value
[5] = H69AR cell proliferation blockers – human, duplicate replicates, primary screen (AID 580;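 active means viability at or under a set limit in both replicates, limit being median viability minus 3 SD, cut at about 48% in these data, passing the limit was not always enough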;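 further: 100% = mean luminescence of untreated wells and 0% = no signal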); settings: H69AR lung tumor cells viability, ATP luminescence, 72 h; at 10 µM; stronger effect = lower value
[6] = MRP1 drug-resistance reversers in H69AR cells – cell-based, doxorubicin co-treatment, pilot screen (AID 601); settings: CellTiter-Glo, 72 h, at 10 µM; for differential viability (reversal): stronger effect = higher value
[7] = yeast transport mutant growth inhibition pilot in 384-well plates, post-Golgi transport modulator project (AID 636; in the data active means inhibition above about 31%); settings: absorbance 615 nm, about 18 h, stronger effect = higher value
[8] = growth suppression of yeast trafficking mutant, preliminary HTS, modulators of trafficking downstream of Golgi apparatus project, 1536-format plate, OD 615 nm (AID 637; in the data active means inhibition above about 30%); settings: yeast transport mutant growth, absorbance 615 nm, 18 h; stronger effect = higher value
[9] = S. cerevisiae growth inhibition in permissive medium (OD615), pilot counter-assay for S. cerevisiae lifespan shortening project, permissive growth control (AID 705;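 active means growth inhibition above 25% in both replicates, a cutoff set 3 SD above the mean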); settings: OD615, 24 h, at 10 µM, stronger effect = higher value
[10] = S. cerevisiae growth inhibition in restrictive medium, OD615, pilot screen, restrictive growth control, yeast lifespan reduction project (AID 706;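 active means growth inhibition above a set limit, 3 SD over mean compound inhibition, in both replicates, cut at about 43% in these data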;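 further: modified DeaD lifespan yeast strain shifted to restrictive glucose medium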); settings: OD615, 48 h, at 10 µM, stronger effect = higher value
[11] = doxorubicin toxicity protection in MRP-1 cells – H69AR cells, CellTiter-Glo, duplicate, MRP-1 activator project, pilot screen (AID 807;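 active means viability increase at or above a cutoff of the median across tested compounds plus 3 SD, cut at about 8.5% in these data, passing the limit was not always enough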;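 further: compound pretreatment 18-22 h then 72 h combined with doxorubicin; 0% = doxorubicin alone and 100% = vehicle without doxorubicin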); settings: H69AR viability with doxorubicin, CellTiter-Glo luminescence; at 10 µM; stronger effect = higher value
[12] = viability of HCT116 without oncogenic beta-catenin – human colon tumor cells, pilot screen (AID 823;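 active means cell viability at or below a set limit in both duplicate runs, the limit being the all-compound median minus 4 SD, cut at about 23% in these data, passing the limit was not always enough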;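 further: 0% = wells killed by 20 µM Hyamine and 100% = untreated DMSO cell wells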); settings: HCT116 beta-catenin knockout viability, CellTiter-Glo, 60 h; at 10 µM; stronger effect = lower value
[13] = viability of PTEN-null HCT116 cells – cell-based, HCT116 clonal line, CellTiter-Glo, pilot screen (AID 824;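 active means viability at or below 27.92% in each of two runs, the all-compound median minus 4 SD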;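 further: 0% = 20 µM Hyamine control and 100% = vehicle cell control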); settings: HCT116 PTEN-deleted viability, 60 h, at 10 µM, stronger effect = lower value
[14] = RAM pathway blockade in budding yeast – dse1pr::URA3 reporter, 5-FOA selection, pilot screen (AID 869;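 active means inhibition over a set limit, the all-compound mean plus 3 SD, in both replicate runs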;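 further: 0% = DMSO wells with no growth and 100% = 10 µM 1-NA-PP1 with full growth; RAM network block rescues cells from 5-FOA so hits raise OD615 growth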); settings: S. cerevisiae dse1pr::URA3 5-FOA growth, OD615, 2 d; at 10 µM; stronger effect = higher value; strain carries analog-sensitive mutant Cbk1 kinase
[15] = H69AR cells + 2 uM doxorubicin, measured here: viability with 2 uM doxorubicin, stronger effect = lower value
[16] = H69AR cells, compound alone cytotoxicity

Row | Structure (SMILES) | viability [1] | Her2 level [2] | viability [3] | viability [4] | viability [5] | differential viability (reversal) ([6]; H69AR cells + 2 uM doxorubicin) | viability [6, 15] | viability [6, 16] | inhibition [7] | inhibition [8] | growth inhibition [9] | growth inhibition [10] | viability increase [11] | viability [12] | viability [13] | inhibition [14]
1 | Cc1cc(C(=O)CSCCCn2c(=O)[nH]c3ccccc32)c(C)n1C | 105% | 98% (inactive) | 105% (inactive) | 110% (inactive) | 98.1% (inactive) | 9.45% (inactive) | 88.7% | 98.1% | 0.41% (inactive) | -5.08% (inactive) | – | – | – | – | – | –
2 | CCOC(=O)CSc1nn(C)c(=S)s1 | 97.5% | 106% (inactive) | 97.5% (inactive) | 73.2% (inactive) | 102% (inactive) | 7.25% (inactive) | 94.9% | 102% | -2.4% (inactive) | -1.5% (inactive) | – | – | – | – | – | –
3 | CC1CCCN(c2ccc(C(=O)NCc3cccs3)cn2)C1 (configuration not stated) | 98.5% | 89.5% (inactive) | 98.5% (inactive) | 96.1% (inactive) | 82.8% (inactive) | 4.85% (inactive) | 77.9% | 82.8% | -0.91% (inactive) | -2.86% (inactive) | – | – | – | – | – | –
4 | Cc1ccccc1C(=O)NC1CCN(Cc2nnnn2Cc2ccccc2)CC1 | 93.5% | 78% (inactive) | 93.5% (inactive) | 91.3% (inactive) | 98.2% (inactive) | 2.56% (inactive) | 95.6% | 98.2% | -4.46% (inactive) | 3.49% (inactive) | – | – | – | – | – | –
5 | CCCOC(=O)/C(C(N)=NCc1ccccc1)=C(\O)OCCC | 82% | 95% (inactive) | 82% (inactive) | 82.6% (inactive) | 88.8% (inactive) | -4.66% (inactive) | 93.4% | 88.8% | 1.3% (inactive) | -2.79% (inactive) | – | – | – | – | – | –
6 | CCCCn1c(SCC(=O)NCc2ccccc2)nc2ccc(N3CCOCC3)cc2c1=O | 80% | 89.5% (inactive) | 80% (inactive) | 98.1% (inactive) | 74% (inactive) | -5.76% (inactive) | 79.8% | 74% | -1.22% (inactive) | 1.8% (inactive) | – | – | – | – | – | –
7 | CC(NC(=O)c1cn(C)c2ccc(S(=O)(=O)N3CCCC3)cc2c1=O)c1ccc2c(c1)OCCO2 (configuration not stated) | 89% | 78.5% (inactive) | 89% (inactive) | 85.6% (inactive) | 77.8% (inactive) | 33.8% (inactive) | 44% | 77.8% | -6.22% (inactive) | 4.75% (inactive) | -9.02% (inactive) | -24.8% (inactive) | -4.7% (inactive) | 75.5% (inactive) | 76% (inactive) | 2.6% (inactive)
8 | CCOC(=O)CCNC(=O)Nc1ccc2nc(C)n(Cc3ccccc3Cl)c(=O)c2c1 | 87% | 110% (inactive) | 87% (inactive) | 92.9% (inactive) | 94.9% (inactive) | 7.92% (inactive) | 87% | 94.9% | -0.92% (inactive) | 1.67% (inactive) | – | – | – | – | – | –
9 | COc1ccccc1N1CCN(C(=O)c2ccc3nc(-c4ccco4)c(-c4ccco4)nc3c2)CC1 | 103% | 79.5% (inactive) | 103% (inactive) | 48.5% (inactive) | 69.6% (inactive) | -8.06% (inactive) | 77.6% | 69.6% | -4.67% (inactive) | -4.1% (inactive) | – | – | – | – | – | –
10 | CCOC(=O)CSc1nc2ccccc2n1CC(=O)N1CCN(c2ccccc2)CC1 | 93.5% | 99.5% (inactive) | 93.5% (inactive) | 87.2% (inactive) | 89.9% (inactive) | 2.73% (inactive) | 87.1% | 89.9% | -1.3% (inactive) | -4.92% (inactive) | – | – | – | – | – | –
11 | O=C(CN(Cc1ccco1)C(=O)c1cc(=O)[nH]c2ccccc12)Nc1ccccc1Br | 97% | 79.5% (inactive) | 97% (inactive) | 98.2% (inactive) | 83.1% (inactive) | 9.09% (inactive) | 74% | 83.1% | -4.4% (inactive) | -0.33% (inactive) | – | – | – | – | – | –
12 | CCN(CC)c1ccc2c(C)c(-c3ccc(N)cc3)c(=O)oc2c1 | 96.5% | 84.5% (inactive) | 96.5% (inactive) | 60.4% (inactive) | 61.8% (inactive) | -9.77% (inactive) | 71.6% | 61.8% | -7.33% (inactive) | 12.3% (inactive) | – | – | – | – | – | –
13 | CC1CN(c2nc3ccccc3nc2C(C#N)C(=O)OC2CCCCC2)CC(C)O1 (configuration not stated) | 94% | 97% (inactive) | 94% (inactive) | 78.7% (inactive) | 96.1% (inactive) | 12.6% (inactive) | 83.5% | 96.1% | -5.07% (inactive) | 2.54% (inactive) | – | – | – | – | – | –
14 | CCOC(=O)N1CCN(C(=O)CN(C)S(=O)(=O)c2ccc(OC)c(OC)c2)CC1 | 100% | 94.5% (inactive) | 100% (inactive) | 104% (inactive) | 91.5% (inactive) | 3.21% (inactive) | 88.3% | 91.5% | -6.84% (inactive) | 1.97% (inactive) | – | – | – | – | – | –
15 | Clc1ccc(C2Nc3ccccc3-n3cccc32)cc1 (configuration not stated) | 92% | 82% (inactive) | 92% (inactive) | 60.8% (inactive) | 66.7% (inactive) | -9.2% (inactive) | 75.9% | 66.7% | -3.87% (inactive) | 7% (inactive) | -26% (inactive) | -13.6% (inactive) | -4.67% (inactive) | 82.8% (inactive) | 81.3% (inactive) | 3.41% (inactive)
